Screening results (PubChem)
PLK1 PBD inh – qHTS for Inhibitors of PLK1-PDB (polo-like kinase 1 - polo-box domain): Primary Screen; Serine/threonine-protein kinase PLK1 (Homo sapiens), P53350; Plk1 PBD binding of FITC phosphopeptide, fluorescence polarization; Potency, µM, for inactives: max response, negative = inhibition, most hits filed as inhibitors; 360,000 tested, 2.8% active; further: potency means the concentration at half of the fitted maximal effect; series mostly up to about 57 µM; on the % scale 0 is the no-effect control and ±100 the full control effect; nearly all actives have a fitted effect of over 65% in size
TCR activator – Activators of T cell receptors: qHTS campaign; AID 504894, 2011; primary human leukocytes, anti-CD3, IL-2 HTRF, 48 h; 330,000 tested, under 10 active; Potency, µM (titrated, usually from 9.22 µM), for inactives: top-dose activation of IL-2 secretion, hits mostly activators; further: % of control where 0% means no effect
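HTRF read-out of IL-2 secretion: europium cryptate donor excited at 320nm, d2 acceptor emission at 665nm. Cells were primary human leukocytes incubated 48 hr with compounds and a-CD3 beads, supplying TCR signal only.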
FEN1 inh – qHTS Assay for the Inhibitors of Human Flap endonuclease 1 (FEN1); Recombinant FEN1 flap cleavage, fluorescence, 15 min; 390,000 tested, 0.35% active; P39748; Potency, µM (titrated, usually from 114 µM), without a hit: top-dose activity change, negative = inhibition, usual class: inhibitors; AID 588795, 2011; further: potency means the concentration at half of the fitted maximal effect; on the % scale 0 is the no-effect control and ±100 the full control effect; nearly all actives have a fitted effect of over 65% in size
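Reaction started by adding substrate (50 nM final) to 10 nM enzyme after 15 min room-temperature compound preincubation. Reads at 0 and 15 min, with data normalized and fitted to a four-parameter Hill equation.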
PI5P4Ka inh – qHTS for Inhibitors of phosphatidylinositol 5-phosphate 4-kinase (PI5P4K) | 330,000 tested, 1.2% active | Phosphatidylinositol 5-phosphate 4-kinase type-2 alpha (Homo sapiens), P48426 | max response, % | AID 652105, 2013 | PI5P4Kalpha enzyme, ADP-Glo luminescence, 60 min; stronger effect = lower value; active means max response of -50% or lower; inconclusive means between -30% and -50%; inactive means -30% or higher; further: value at the top dose of about 77 µM; on the % scale 0 is the no-effect control and ±100 the full control effect
Target sequence (P48426 whole entry, looked up): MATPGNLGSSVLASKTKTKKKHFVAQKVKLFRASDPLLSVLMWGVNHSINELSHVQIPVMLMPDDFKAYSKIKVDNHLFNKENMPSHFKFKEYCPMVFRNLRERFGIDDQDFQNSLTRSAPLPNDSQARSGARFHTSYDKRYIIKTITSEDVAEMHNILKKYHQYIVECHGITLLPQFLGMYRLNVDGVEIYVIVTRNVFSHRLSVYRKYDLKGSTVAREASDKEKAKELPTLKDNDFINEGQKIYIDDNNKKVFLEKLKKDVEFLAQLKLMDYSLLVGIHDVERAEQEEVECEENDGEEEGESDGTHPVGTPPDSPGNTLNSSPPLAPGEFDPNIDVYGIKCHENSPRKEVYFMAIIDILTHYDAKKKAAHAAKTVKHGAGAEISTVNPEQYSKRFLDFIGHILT
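Single end-point luminescence (ADP-Glo) quantified ADP from PI5P4Kalpha turnover; ATP 5 microM final, 1 h at RT, 0.1% CHAPS and 0.28 mM EGTA in HEPES pH 7.4.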
VDR inhibitor – Inhibitors of the vitamin D receptor (VDR): qHTS. Vitamin D3 receptor (Homo sapiens), P11473. VDR-SRC2-3 peptide fluorescence polarization, 2 h. Potency, µM, without a hit: max response, negative = inhibition, most hits filed as inhibitors. 400,000 tested, 0.93% active; further: potency means the concentration at half of the fitted maximal effect; on the % scale 0 is the no-effect control and ±100 the full control effect
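Compounds are added to VDR with labelled SRC2-3 coactivator peptide and held 2 h at room temperature. Inhibition of the VDR–peptide interaction is then read as a change in fluorescence polarization.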
WRN inhibitor – qHTS for Inhibitors of WRN Helicase | 360,000 tested, 0.46% active | WRN helicase unwinding, fluorescent forked duplex, kinetic | Potency, µM (doses to about 114 µM), without a hit: at the highest dose activity change, negative = inhibition, actives largely listed as inhibitors | Bifunctional 3'-5' exonuclease/ATP-dependent helicase WRN (Homo sapiens), Q14191; further: potency means the concentration at half of the fitted maximal effect; on the % scale 0 is the no-effect control and ±100 the full control effect; nearly all actives have a fitted effect of over 55% in size
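WRN at 20 nM final preincubated with compound 15 min at room temperature; reaction started with 100 nM fluorophore/quencher forked duplex oligonucleotide and 2 mM ATP final. Unwinding followed kinetically by red fluorescence (ex 525, em 598 nm).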
Numbers without * were called inactive; ? = inconclusive; . = no result shown; ! = a repeat was not active; [ ] = remark or other dose. This is a sample that favours compounds with a hit; in the whole collection about 3.7% have one here. Unless noted, the call rests on the fitted dose curve; in most records, active means well fitted curve in the direction sought with a large enough effect; inconclusive means small, poorly fitted or top-dose-only effect, or another doubt; inactive means no such curve, though single readings can be large; an effect the other way counts as inactive or inconclusive.

SMILES	PLK1 PBD inh	TCR activator	FEN1 inh	PI5P4Ka inh	VDR inhibitor	WRN inhibitor
Cc1ccc(NC(=O)CSc2nc3c(c(=O)[nH]2)CCC3)cc1Cl	.	.	-13%	.	9%	.
COCCNC(=O)Cn1cc(S(=O)(=O)Cc2ccccc2Cl)c2ccccc21	.	.	1%	.	7%	.
CCCCCCCCCCCC[n+]1ccc(/C=C/c2c[nH]c3ccccc23)c2ccccc21	.	.	-31%	.	.	.
N#Cc1ccc(/C=C2\CCCCn3c2nc2cc(C(=O)O)ccc2c3=O)cc1	-6%	-2%	-1%	-53*	6%	11%
O=c1c2ccccc2sc2ccc(NCCCN3CCOCC3)cc12	3%	-6%	45µM*	0	-18%	-17%
COc1ccc2nc(C)cc(N/N=C/c3ccccc3)c2c1	-5%	2%	35µM*	-30	-14%	?
CCCS(=O)(=O)c1nnnn1-c1cccc(OC)c1	13µM*	.	5%	.	?	-27%
Cc1cc(C)c(SSc2nnnn2-c2ccccc2)c(C)c1	3µM*	.	.	-80*	.	4%
O=C(CCN1C(=O)C2C3C=CC(C3)C2C1=O)Nc1nccs1 (configuration not stated)	30µM*	1%	4%	-7	-3%	13%
O=C1CSC(=Nc2ccccc2[N+](=O)[O-])N1	-25%	-4%	2%	-9	6%	6%
CCC[C@H](NC(=O)[C@H](Cc1ccc(O[S+](=O)([O-])O)cc1)NC(=O)OC(C)(C)C)C(=O)NCC(=O)N[C@@H](Cc1c[nH]c2ccccc12)C(=O)N[C@@H](CCC)C(=O)N[C@@H](CC(=O)OCCc1ccccc1)C(=O)O	.	.	.	.	-13%	.
CCOC(=O)/C(=C\c1ccccc1)C(=O)c1cc(C(C)=O)c(Nc2ccccc2)s1	1%	-4%	5%	.	?	-3%
C(=C\c1ccnc2ccccc12)/c1ccc(N2CCN(c3ccc(/C=C/c4ccnc5ccccc45)cc3)CC2)cc1	.	.	-12%	.	.	.
O=C(C(=O)N1CCN(c2cccc(Cl)c2)CC1)N1CCCCC1	-17%	3%	4%	-3	2%	-24%
CCOc1ccccc1NC(=O)Nc1nnc(N2CCCCCC2)s1	.	.	-3%	.	20%	.
CC(=O)c1ccc(NC(=O)c2ccc(CN3C(=O)CCn4nc(C)cc43)cc2)cc1	.	.	5%	.	5%	.
CN(C(=O)c1ccc(S(=O)(=O)N2CCCCC2)cc1)C1CCS(=O)(=O)C1 (configuration not stated)	2%	-4%	8%	-5	4%	-6%
CCOc1cc(/C=C2/C(=N)N3C(=NC2=O)SN=C3S(=O)(=O)C(C)C)ccc1OC(=O)c1ccco1	27µM*	3%	-8%	-83*	?	-26%[11.6 µM]
Cc1ccccc1N1CCN(C(=S)c2ccc(-c3cccc([N+](=O)[O-])c3)o2)CC1	?	5%	2%	1	8%	-14%
CCCC1(C)C(C#N)C(=O)NC(=O)C1C#N (configuration not stated)	3%	-3%	-1%	-23	0%	7%
CC(=O)O[C@@H]1CC[C@@]2(C)[C@H](C1)[C@H](OC(C)=O)C[C@@H]1[C@@H]2C[C@H]2[C@@H]3CN4C[C@H](C)CC[C@H]4[C@H](C)[C@H]3CC[C@@]12O	.	.	.	.	11%	.
CSc1nnc(Cn2c(=O)sc3ccccc32)n1CCc1ccccc1	21µM*	0%	-3%	6	-27%	1%
Cc1cccc(NC(=O)CSc2nc3ccccc3c3nc(CCn4cncc4C)nn23)c1	.	.	-2%	.	17%	.
CC[C@@H](C)[C@H](NC(=O)OC(C)(C)C)c1nnc(S(=O)(=O)Cc2cc(C)ccc2C)o1	6µM*	1%	-3%	-2	11µM*	-27%
O=C(Cn1ncc2c([nH]c3ccccc32)c1=O)N1CCN(c2ccccc2F)CC1	27µM*	-3%	-9%	-1	-8%	-2%
SMILES	PLK1 PBD inh	TCR activator	FEN1 inh	PI5P4Ka inh	VDR inhibitor	WRN inhibitor
O=C(Oc1c(Br)cc([N+](=O)[O-])cc1Br)c1cccnc1	19µM*	-2%[46.1 µM]	0%	-15	-10%	?
COc1cccc(OC)c1NC(=O)c1nc2c(nnn2Cc2ccccc2Cl)c(=O)[nH]1	0%	.	6%	-24	-28%	6%
C#CCOCCOCCOCCNc1nc(N2CCN(C(=O)CCCCCCCCCCNC(=O)[C@@H](CCC(=O)O)n3cc(CCCCCN)nn3)CC2)nc(N2CCN(C(=O)CCCCCCCCCCNC(=O)[C@H](CCCCN)n3cc(C[C@@H](C)CC)nn3)CC2)n1	-2%	2%	?	-53*	10%	-8%
Oc1ccc(/C=N/NC(=S)Nc2cccnc2)c(O)c1	?	-1%[46.1 µM]	-14%	-75*	-3%	-7%
COc1ccc(NC(=O)Cn2nnc(-c3nc(-c4ccncc4)no3)c2N)cc1OC	.	.	12%	.	20%	.
CC1(C)CN=c2s/c(=C\c3ccc(Cl)cc3)c(=O)n2C1	4.7µM*	6%	3%	-18	-26%	-4%
CCN(CC)c1ccc(C(=O)N2CCN(Cc3ccccc3)CC2)cc1	?	-1%[46.1 µM]	-3%	1	-5%	-5%
CCOC(=O)C1CCN(c2cc3c(cc2NC(=O)c2ccc(Cl)cc2)n(C)c(=O)n3C)CC1	.	.	-15%	.	-2%	.
C/C(N)=C(/C#N)C(=O)CSc1nc2ccccc2c(=O)n1Cc1ccc(F)cc1	-11%	11%	?	-58*	-11%	-17%[11.6 µM]
Cc1ccc(N2NC(=O)/C(=C/c3ccc(-c4ccc(Cl)c(C(=O)O)c4)o3)C2=O)cc1	?	1%	2%	?	?	?
Cc1ccc(CNC(=O)CCNS(=O)(=O)c2ccc(C)cc2)cc1	0%	-8%	7%	4	-9%	-3%
COC(=O)c1ccc(C2c3c(oc4ccc(C)cc4c3=O)C(=O)N2Cc2ccc3c(c2)OCO3)cc1 (configuration not stated)	.	.	-9%	.	-1%	.
Cc1cc(C)cc(C(=O)N/N=C/c2ccoc2)c1	-8%	1%	6%	?	7%	-5%
CCOC(=O)C1CCCN(C(=O)Cn2sc3nc(C)cc(C)c3c2=O)C1 (configuration not stated)	1.5µM*	-4%	?	-81*	?	-1%
CN1C(=O)Cc2cc(S(=O)(=O)CCC(=O)N3CCN(c4ccc(Cl)cc4)CC3)ccc21	.	.	1%	.	17%	.
CC(=O)N1CC(C)Sc2ccc(S(=O)(=O)NCCc3cccc(C)c3)cc21 (configuration not stated)	12µM*	5%	-16%	-20	?	-7%
COc1ccccc1CNC(=O)c1ccc2[nH]c(C)c(C)c2c1	.	.	12%	.	3%	.
O=C(CSc1nc(-c2ccccc2)c(-c2ccccc2)[nH]1)NCc1ccco1	21µM*	7%	0%	.	?	-12%
Cc1ccc(C)c(CN2C(=O)c3ccccc3S(=O)c3ccc(C(=O)NCCC4=CCCCC4)cc32)c1 (configuration not stated)	.	.	-5%	.	-15%	.
O=C(Nc1nnc(COc2ccc(Cl)cc2)s1)C1CCCO1 (configuration not stated)	6µM*	6%	-15%	?	-9%	-24%
CCn1c2ccccc2c2cc(NC(=O)CNCc3ccccc3OC)ccc21	-8%	-3%	3%	3	13%	-5%
